The values below come from PubChem BioAssay (NCI).

Assay in all cases: NCI-60 one-dose screen, 48 h (100 = growth as untreated, 0 = no growth, -100 = all killed)
Details in all cases: 10 µM unless noted

The test system of assay [1] is SR leukemia.
Assay [2] deals with RPMI-8226 leukemia.
In assay [3] the test system is OVCAR-8 ovarian.
The test system of assay [4] is OVCAR-5 ovarian.
Assay [5] concerns OVCAR-4 ovarian.
The subject of assay [6] is SK-OV-3 ovarian.
Assay [7] concerns IGROV1 ovarian.
Assay [8] deals with OVCAR-3 ovarian.
Assay [9] deals with HS 578T breast.
The test system of assay [10] is NCI/ADR-RES ovarian.
The test system of assay [11] is T-47D breast.
For assay [12], the system named is BT-549 breast.
The test system of assay [13] is SW-620 colon.
Assay [14] relates to MCF7 breast.
The subject of assay [15] is HCT-116 colon.
Assay [16] has as its system HCC-2998 colon.
The subject of assay [17] is KM12 colon.
For assay [18], the system named is MDA-MB-435 melanoma.

About 83,000 compounds went through this panel and 20% of them were active in at least one assay; those are over-represented in the sample as a whole.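 Results are percent growth after 48 hours of single-concentration exposure. 100 means growth as in untreated cells, lower positive values show inhibition; negative values down to -100 show cell death.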 Unmarked numbers belong to inactive results. The source made the active and inactive calls. Rule for the calls: active = growth percent below 10; inactive = the rest.

With `S=c1ccnc[nH]1`, the growth is 131% in assay [1]; 110% in assay [2]; 100% in [3]; 101% in [4]; 117% in assay [5]; 113% in assay [6]. In addition, the growth in [7] was 110%; in assay [8], 111%; in assay [9], 113%; in assay [10], 100%; in assay [11], 125%; in [12], 106%. Also, the growth in assay [13] was 108%; in assay [14], 107%; in assay [15], 96.8%; in assay [16], 104%; in assay [17], 109%.
With `CCCC(=O)NC(c1ccc2c(c1)OCO2)c1cc(Cl)c2cccnc2c1O` (configuration not stated), the growth in assay [1] was 10.9%; in assay [2], 17.7%; in [3] it was 10.6%; in assay [4], 54%; in assay [5], 19.3%; in assay [6], 29.8%. For the same compound, the growth was 16.2% in assay [7]; 17.6% in assay [8]; 44.4% in assay [9]; 1.56% (active) in [10]; 63.3% in assay [12]; 37.5% in assay [18]. For the same compound, the growth was 24.7% in assay [13]; 17.5% in [14]; 23.1% in [15]; 43.1% in [16]; 33.9% in assay [17].
`CCOC(=O)c1c(C)nc2ccccc2c1/C=C/c1ccc(F)cc1`: the growth in assay [1] is 56.3%; in assay [2], 48.7%; in [3], 70.4%; in [4], 93.1%; in assay [5], 64.2%; in assay [6], 87.6%. Besides, the growth in [7] was 66.6%; in assay [8], 80.8%; in assay [9], 96.3%; in assay [10], 41.2%; in assay [11], 23.4%; in assay [12], 73.6%. The growth was 85.5% in assay [13]; 23.3% in assay [14]; 56.2% in assay [15]; 81.1% in assay [16]; 72.5% in [17].
Take `COCCn1cc(-c2nc(-c3cc4cccnc4n3C)cs2)c2ccccc21`: the growth in [1] was 10.1%; in assay [2] it was 55.7%; in [3] it was 39%; in assay [4] it was 49%; in [5], 25.1%; in assay [6], 58.7%. Also, the growth is 43.7% in [7]; 31.5% in [8]; 61.5% in [9]; 13.3% in [10]; -36.7% (active) in [11]; 24.9% in [12]. Besides, the growth is 28.9% in [13]; 6.6% (active) in assay [14]; 23.5% in assay [15]; 57.8% in assay [16]; 4.96% (active) in assay [17].
For `COC(=O)c1c2c(c(C)[n+]([O-])c1C)C(=O)C(NCc1ccccc1)=CC2=O`, the growth in assay [1] is 61.4%; in assay [2], 37.3%; in assay [3], 5.27% (active); in [4] it was 39.5%; in assay [5] it was -78.7% (active); in assay [6], 88.8%. Moreover, the growth in assay [7] is 8.63% (active); in assay [8], 0.759% (active); in assay [9], 68.8%; in assay [10], 2.6% (active); in [12], 71.5%; in assay [18], -61.4% (active). Further, the growth in assay [13] is 9.9% (active); in assay [14] it was -33.9% (active); in [15], 7.3% (active); in [16], 16.9%; in assay [17] it was 26.4%.
For the compound `C=CCN=c1sc(-c2ccc3ccccc3c2)cn1NC(=O)c1cc2ccc1CCc1ccc(cc1)CC2`, the growth is 39.1% in assay [1]; 25.8% in [2]; 65.5% in assay [3]; 103% in [4]; 33.5% in [5]; 82.1% in assay [6]. In addition, the growth in [7] was 81.3%; in assay [8], 53.2%; in assay [9], 58.7%; in [10], 67.2%; in assay [12], 53.9%; in assay [18] it was 67.5%. In addition, the growth in assay [13] is 72.9%; in [14] it was 35.9%; in assay [15] it was 27.1%; in assay [16], 89.1%; in assay [17] it was 56.6%.
With `CN(C)CCC(=O)C1CC1`, the growth is 97.3% in assay [1]; 101% in assay [2]; 106% in [3]; 100% in assay [4]; 108% in assay [5]; 110% in assay [6]. Further, the growth in assay [7] is 92.3%; in assay [8], 105%; in assay [9], 111%; in assay [10] it was 98.3%; in assay [11] it was 97.6%; in assay [12], 99.7%. The growth is 102% in assay [13]; 108% in assay [14]; 96.1% in assay [15]; 103% in assay [16]; 109% in assay [17].
With `O=C(c1ccc(Br)cc1)C(Br)C(c1ccc(Cl)cc1)C(c1ccccc1)[N+](=O)[O-]` (configuration not stated), the growth in assay [1] was 103%; in assay [2], 92.1%; in assay [3], 95.3%; in [4], 108%; in assay [5], 81.4%; in assay [6], 99.4%. The growth is 108% in [7]; 94.4% in assay [8]; 87.1% in assay [9]; 95.6% in [10]; 105% in [12]; 96.4% in [13]. Also, the growth was 84.5% in assay [14], 76.2% in assay [15], 125% in [16] and 92.7% in assay [17].
Regarding `CC(C)(C)OC(=O)CN1CCc2c(sc3ncnc(N4CCN(c5ccc(F)cc5)CC4)c23)C1`, the growth in [1] is 79.8%; in assay [2], 57.7%; in assay [3] it was 73.2%; in assay [4], 82.8%; in assay [5], 85.5%; in assay [6], 102%. For the same compound, the growth is 89.8% in [7]; 90.5% in assay [8]; 70.4% in assay [9]; 79.7% in [10]; 76.1% in assay [12]; 93.3% in assay [18]. Also, the growth is 77.7% in assay [13]; 90.6% in [14]; 87.3% in assay [15]; 100% in assay [16]; 83% in assay [17].
